DT40 TDP1 CPT = growth inhibition of DT40 Tdp1-/-;hTDP1 cells with camptothecin (screen for TDP1 inhibitors); chicken DT40 Tdp1-/-;hTDP1 cells + 20 nM CPT, ATP luminescence, 48 h; Potency, µM (series often up to 46.2 µM), for the others: at the highest dose activity change, negative = growth inhibition, actives largely listed as inhibitors; AID 686979; 420,000 compounds, 12% hits; further: potency means the concentration at half of the fitted maximal effect; nearly all actives have a fitted effect of over 55% in size
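Chicken DT40 Tdp1-/- cells stably complemented with human TDP1 were seeded at 400 cells/well in medium containing 20 nM camptothecin, exposed to pin-transferred compounds, and grown at 37 °C for at least 48 hr. Viability was read as ATP luminescence.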
HT1080-NT tox = kills 2HG-producing HT-1080-NT fibrosarcoma cells; 360,000 compounds, 1.6% hits; Potency, µM (top dose mostly 46.1 µM), for inactives: at the highest dose activity, negative = less viability, most hits filed as cytotoxic; HT-1080-NT fibrosarcoma viability, CellTiter-Glo ATP luminescence, 48 h;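 further: NT is the 2HG producing partner of a matched IDH1 knockdown line; potency means the concentration at half of the fitted maximal effect; 0% = DMSO-treated cells and -100% = media-only wells without cells; nearly all actives have a fitted effect of over 55% in size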
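Viability by CellTiter-Glo luminescence after 48 h compound exposure at 37C of HT-1080-NT cells (750/well, RPMI, 5% FBS). % activity scaled between DMSO wells and medium-only wells, then curve-fitted and categorized by curve class.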
ELG1 DNA repair = inhibitors of ELG1-dependent DNA repair in HEK293T cells; Potency, µM (series often up to 46.1 µM), without a hit: top-dose activity change, negative = inhibition, hits mostly inhibitors; 330,000 compounds, 2.3% hits; HEK293T ELG1-luciferase reporter, luminescence, 16 h; DNA damage induced by 5-fluorouridine; further: potency means the concentration at half of the fitted maximal effect; nearly all actives have a fitted effect of over 55% in size
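Step one: seed 2,000 cells per well. Step two: pin-transfer compound or DMSO alongside 5-fluorouridine. Step three: incubate 16 hr, 37 °C, 5% CO2. Step four: add ONE-Glo, wait 30 min, read luminescence.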
DT40 TDP1 no CPT = qHTS for Inhibitors of human tyrosyl-DNA phosphodiesterase 1 (TDP1): qHTS in cells in absence of CPT; AID 686978, 2013; 420,000 compounds, 15% hits; Potency, µM (titrated, usually from 46.2 µM), inactives show top-dose activity change, negative = growth inhibition, actives largely listed as inhibitors; DT40 Tdp1-/- hTDP1 cells, no CPT, ATP luminescence, 48 h; further: potency means the concentration at half of the fitted maximal effect; nearly all actives have a fitted effect of over 55% in size
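No-CPT arm: Tdp1-/-;hTDP1 DT40 cells (400/well) plus compounds, incubated ≥48 hr at 37 °C. Readout CellTiter-Glo luminescence.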
HT1080 IDH1KD tx = toxicity to HT-1080 IDH1 knockdown cells (counter line); HT-1080 IDH1 knockdown viability, ATP luminescence, 48 h; Potency, µM (series often up to 46.1 µM), inactives show at the highest dose activity, negative = toxicity, most hits filed as cytotoxic; 360,000 compounds, 2% hits; AID 686971;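 further: potency means the concentration at half of the fitted maximal effect; 0% = DMSO wells and -100% = cell-free medium wells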
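Knockdown cells (IDH1KD HT-1080) received compounds 2 h after plating at 750 cells/well and were kept 48 h at 37 °C in 5% FBS RPMI. A CellTiter-Glo luminescence read gave % activity for curve fitting.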
IL1B secr inh = inhibitors of inflammasome signaling (IL-1 beta secretion). activity change, % at 57.5 µM. 360,000 compounds, 4.7% hits. AID 743279. THP-1 LPS/ATP IL-1B secretion, AlphaLISA, 16 h; stronger effect = lower value; in the data active means activity change below about -50%; inconclusive means mostly about -30% to -49%
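Secreted IL-1B measured by AlphaLISA bead assay after 16 h compound exposure of THP-1 cells; compounds (final up to 57.5 uM) added 1 h before LPS (250 ng/mL) and ATP (1.25 mM) stimulation; lower signal means less secretion.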
Numbers without * were called inactive; ? = inconclusive; nt = no result shown; ! = a repeat was not active; [ ] = remark or other dose. Most compounds without a hit are left out; they make up all but 19% or so of the library. Unless noted, the call rests on the fitted dose curve; in most records, active means well fitted curve in the direction sought with a large enough effect; inconclusive means small, poorly fitted or top-dose-only effect, or another doubt; inactive means no such curve, though single readings can be large; an effect the other way counts as inactive or inconclusive. Unless noted, on the % scale 0 is the no-effect control and ±100 the full control effect.

SMILES | DT40 TDP1 CPT | HT1080-NT tox | ELG1 DNA repair | DT40 TDP1 no CPT | HT1080 IDH1KD tx | IL1B secr inh
CCCc1[nH]nc2c1C(c1ccccc1OC)C(C#N)=C(N)O2 (centres undefined) | ? | -3% | 18% | ? | -2% | -53*
CCOC(=O)[C@]12CCC=C1N(Cc1ccccc1)C(=O)[C@H](CC(=O)NCc1ccccc1)C2 | ? | 16% | nt | 16µM* | 1% | -7
CCCCN(CC)CCCNC(=O)c1sc2nc3n(c(=O)c2c1C)CCCCC3 | ? | nt | nt | -22% | nt | nt
O=C(NCc1ccccc1CN1CCCC1)c1cc2ccccc2o1 | -18% | -1%[9.24 µM] | -1% | -1% | -3% | ?
CCCCOc1cc(C[C@@H]2CNC(=O)N2)ccc1OC | 0% | nt | nt | 2% | nt | nt
Cc1ccc(N(C)C(=O)C2CCCN(c3ncnc4c3nc3n4CCCCC3)C2)cc1C (centres undefined) | ? | nt | nt | 9.2µM* | nt | nt
Cc1cccc(-n2c3nc(=O)n(C)c(=O)c-3cc3c(Cl)cccc32)c1C | 6% | nt | nt | -2% | nt | nt
O=C(Nc1ccc(OCc2cc(=O)n3c4c(sc3n2)CCCC4)cc1)c1ccc(F)cc1 | -3% | nt | nt | -10% | nt | nt
O=C(CN(c1cc(C(F)(F)F)ccc1Cl)S(=O)(=O)c1ccccc1)NCCc1ccccc1 | ? | nt | nt | 21µM* | nt | nt
CCOC(=O)c1c(NC(=O)CSc2nc3ccccc3s2)sc(C(C)=O)c1C | 7.3µM* | ? | ? | 16µM* | -3% | 11
Clc1ccccc1N=C1NN=C(c2cccs2)CS1 | -4% | ? | ? | -2% | ? | -77*
CCc1cccc(NC(=O)C2CC2c2ccccc2)c1 (centres undefined) | 7% | 4% | ? | -2% | -3% | ?
O=C(NNC(=O)c1cc(-c2ccc(Cl)cc2Cl)nc2ccccc12)Nc1ccccc1 | ? | ? | ? | 21µM* | ? | -64*
CCC(=O)Nc1c(-c2ccccc2)c(=O)c2ccccc2n1C | -4% | -2% | -4% | -6% | 23% | -7
CNC(=S)N1N=C(c2cccs2)CC1c1ccc(F)cc1 (centres undefined) | -19% | -17% | ? | -17% | -29% | -51*
COc1ccccc1NC(=O)NC1(C)CCS(=O)(=O)C1 (centres undefined) | 0% | 3% | 14% | -9% | 10% | 14
O=C(NCc1ccc(OC(F)(F)F)cc1)c1cccc2c1C(=O)c1ccc(N3CCC(Cc4ccccc4)CC3)cc1S2(=O)=O | 8.2µM* | 2% | -6% | 5.2µM* | 8% | -2
COC(=O)c1ccc(NC(=S)NCCc2ccc(OC)cc2)cc1 | ? | -7% | ? | 3.7µM* | -8% | -21
O=C(COc1ccccc1[N+](=O)[O-])Nc1ccc2oc(=O)ccc2c1 | -12% | 17% | 19% | 2% | 1% | -13
O=C(Nc1ccc(Cl)cc1)c1cc(S(=O)(=O)N2CCc3ccccc32)ccc1F | 18µM* | nt | nt | 18µM* | nt | nt
CCCCN1C(=O)C(CC(=O)NCCN2CCOCC2)CC(C(=O)N2CCCCCC2)=C1C (centres undefined) | -19% | 7% | nt | -5% | 7% | 24
COc1ccc(S(=O)(=O)N(C)CC(=O)Nc2cccc(C(C)=O)c2)cc1 | ? | 2% | ? | -27% | -1% | -6
CC(OC(=O)c1cccnc1Cl)C(=O)NCc1ccccc1 (centres undefined) | 16% | 9% | 3% | -6% | 9% | -4
Cc1cccc(Cn2nnc3c(=O)[nH]c(C4CCN(C(=O)c5ccc(F)cc5)CC4)nc32)c1 | -2% | nt | nt | -7% | nt | nt
COc1ccc(-c2ccc(NS(=O)(=O)c3cccc(C)c3)cc2)nn1 | ? | nt | nt | 29µM* | nt | nt
O=C(O)c1sccc1S(=O)(=O)N1CCOCC1 | 5% | 13% | ? | 2% | 0% | 20

Bioassay records deposited in PubChem BioAssay by National Center for Advancing Translational Sciences (NCATS).
